Data taken from the OligoGym collection.
Also: reference of the scale not given here.

Each sequence was assayed against COL20A1 (assay: pooled miR-30 sensor sort-seq; sequence = guide strand). Settings: shRNA.
TTGGTGTGAAGGCAACTTGGGG showed a sensor-assay potency score (higher = more potent) of -0.796.
With TATCTGAACTTGGAAATGCTAC the sensor-assay potency score (higher = more potent) was -0.775.
TTGAAGAGCGTGAAGGTCGGGG was tested, and the sensor-assay potency score (higher = more potent) was 0.169.

These sequences were tested against COL23A1 in the same assay as above. Settings: shRNA.
Sequence TAGTCCGTCCAACTTCTCCCGC has a sensor-assay potency score (higher = more potent) of -1.02.
TTGAGGGCATCCAAGATCCTGC gave a sensor-assay potency score (higher = more potent) of -1.13.
TAGTCGATCACCACTGTGTCTC showed a sensor-assay potency score (higher = more potent) of -0.624.
TTTGCCTGCACAGCCCACCTAG gave a sensor-assay potency score (higher = more potent) of -1.12.
Sequence TCATAGTCGATCACCACTGTGT has a sensor-assay potency score (higher = more potent) of 0.319.
Work on TTGCTGGGAACACTTGCTGGAG yielded a sensor-assay potency score (higher = more potent) of -1.43.
TTCGCTAGTCCGTCCAACTTCT showed a sensor-assay potency score (higher = more potent) of -0.113.
For TAGAGCTAGACCCTCGTGGGGG, the sensor-assay potency score (higher = more potent) was -0.316.
In the case of TTCTCTCCACGCTCGCTCCGAT, the sensor-assay potency score (higher = more potent) was -1.13.
TCTACCTTCATCTCCTTCCTGG gave a sensor-assay potency score (higher = more potent) of 0.0937.
With TTGTCCTTGGTCTCCCCGGGGG the sensor-assay potency score (higher = more potent) was -1.12.
TTGCTTTGCCTGCACAGCCCAC was tested, and the sensor-assay potency score (higher = more potent) was -1.59.

Each sequence was assayed against COL4A2 in the same assay as above. Settings: shRNA.
Work on TAGGACTTGTCGTTCCGGCTGG yielded a sensor-assay potency score (higher = more potent) of 0.103.
In the case of TAGTAGTGGCAGGTGCCGCGGC, the sensor-assay potency score (higher = more potent) was -0.784.
With TGTCACAATCTATTTGTCCTGG the sensor-assay potency score (higher = more potent) was 0.235.
TTTACGTCCCTGCAGTCCCGGG was tested, and the sensor-assay potency score (higher = more potent) was -1.37.
For TTGCATTCGATGAATGGTGTGG, the sensor-assay potency score (higher = more potent) was 0.0414.
Work on TACATCTGCATTCCCCAGCGTC yielded a sensor-assay potency score (higher = more potent) of -0.779.
TTAAATCTCAGGGACAACGTGG was tested, and the sensor-assay potency score (higher = more potent) was -0.373.
TCACACACAGAACAGCGGCTGA gave a sensor-assay potency score (higher = more potent) of -0.772.
TGATTGTTCTGGAATCTCCTTT gave a sensor-assay potency score (higher = more potent) of 0.225.
For TTTAATGTCTTTCATTCCTGGC, the sensor-assay potency score (higher = more potent) was -0.64.
Work on ATCTGTGTCACAATCTATTTGT yielded a sensor-assay potency score (higher = more potent) of -0.377.
Sequence TTTGATAGCTTCGTCGCCTTCT has a sensor-assay potency score (higher = more potent) of 0.156.
TTTGTAGTCGTTACACAGGAGG was tested, and the sensor-assay potency score (higher = more potent) was -1.03.
TACAGGAAGGGCATGGTGCTGA gave a sensor-assay potency score (higher = more potent) of -0.213.
TTCTCCTGGAGTACCCTTCGTT showed a sensor-assay potency score (higher = more potent) of -0.712.
Sequence TATCCGATCCACAAACTCCGCC has a sensor-assay potency score (higher = more potent) of -0.539.
TTGGTTGTGATTGTTCTGGAAT showed a sensor-assay potency score (higher = more potent) of -0.89.
With TAGTAGCAGACATCACCAGGGT the sensor-assay potency score (higher = more potent) was 0.056.
With TAAATTTATAGTGTCCCCGATG the sensor-assay potency score (higher = more potent) was -0.984.
In the case of TCACATCTGTGTCACAATCTAT, the sensor-assay potency score (higher = more potent) was -0.621.
TCTATCTCCTTTTAGCCCGGGG gave a sensor-assay potency score (higher = more potent) of -0.278.
Sequence TAGGGCTTGATCTCGTCCTCGG has a sensor-assay potency score (higher = more potent) of -0.228.
TTTCTCTCCTTTAATGTCTTTC was tested, and the sensor-assay potency score (higher = more potent) was -0.595.
TTGGTCTCCTTTCTGTCCTGGG was tested, and the sensor-assay potency score (higher = more potent) was -0.772.
